The values below come from PubChem BioAssay (NCI).

Compounds without any hit were thinned out: in the full panel of roughly 83,000, 20% have a hit.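 48-hour exposure, single concentration, 96-well plates; percent growth endpoint where 0 means no net growth. Active: below 10.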 Calls of active or inactive are those of the source.

For one experiment, the system named is OVCAR-4 ovarian. The experiment in a line: NCI-60 one-dose screen, 48 h (100 = growth as untreated, 0 = no growth, -100 = all killed). The following applies: 10 µM unless noted.
`Clc1ccc(N/N=C(\c2ccccc2)c2ccccn2)nc1`: the growth was 30.7% (inactive).
Consider `c1ccc(Nc2ncc3c(n2)-c2cccn2CC3)cc1`, for which the growth is 40.3% (inactive).
For the compound `C=CCC(CCC(CC=C)C(=O)OCC)C(=O)OCC` (centres undefined), the growth is 102% (inactive).
As to `O=[N+]([O-])c1ccc(-c2ncc(-c3ccc(O)cc3O)[nH]2)cc1`, the growth was 104% (inactive).
In the case of `CC(=O)OC1/C=C\CC/C=C\C1` (centres undefined), the growth was 107% (inactive).
As for `CCN(CC)CCCNc1c2ccc(Cl)cc2nc2ccc(OC)cc12`, the growth is -35.2% (active).
In the case of `COc1cc(-c2nn(-c3ccc(NC(=O)Nc4cc(C(F)(F)F)cc(C(F)(F)F)c4)cc3)cc2-c2ccncc2)ccc1Cl`, the growth is -12.2% (active).
The same measure, in the same setting: the value for `CC(=O)Nc1nc(C)c(C(=O)NN)s1` was 118% (inactive); that for `CC/C(=N\Nc1nc2ccccc2n1C)c1ccccn1` was 11.5% (inactive).
As to `CC(=O)OCC1O[C@@H](OC(C)=O)[C@@H](NC(=O)NS(=O)(=O)c2ccccc2)C(OC(C)=O)[C@@H]1OC(C)=O` (some centres undefined), the growth is 109% (inactive).
With `Cc1nc2c(nnn2-c2ccccc2)c2nc(-c3ccccc3)oc(=O)c12`, the growth was 115% (inactive).
For the compound `CCc1ccc(C(=Nc2ccc(N(C)C(=O)CN3CCN(C)CC3)cc2)c2c(O)[nH]c3ccc(C(=O)OC)cc23)cc1`, the growth is -61.3% (active).
Take `C=C[C@]1(C)C=C2C(=O)[C@@]3(O)OC[C@@]4(CCCC(C)(C)C43O)C2(O)C(O)C1` (some centres undefined): the growth was 24.4% (inactive).
The same measure, in the same setting: the figure for `CCOC(=O)c1c2c(cn1Cc1ccccc1)-c1oncc1CC2` is 104% (inactive).

For another experiment, the system named is SK-OV-3 ovarian. The experiment is described as above. The following applies: 10 µM unless noted.
As to `O=C(Nc1ccc(-n2cc(-c3ccncc3)c(-c3ccc(Cl)c(O)c3)n2)cc1)c1cc(C(F)(F)F)cc(C(F)(F)F)c1`, the growth is 72.4% (inactive).
As to `COc1ccc(C2CC(=O)c3c(O)cc(OC4OC(COC5OC(C)C(O)C(O)C5O)C(O)C(O)C4O)cc3O2)cc1O` (centres undefined), the growth is 118% (inactive).
For the compound `O=C(NCCNCCO)c1cc([N+](=O)[O-])cc([N+](=O)[O-])c1O`, the growth is 111% (inactive).
On the same count and under the same terms, the value for `O=Nc1ccc(O)c2ccccc12` was 99.9% (inactive); that for `CC(=O)N1CCN(CCNC(=O)n2cc(-c3ccncc3)c(-c3ccc(O)c(Cl)c3)n2)CC1` was 104% (inactive).
Turning to `NC(=O)c1c(Nc2ccccc2)nn2cc(-c3nc4ccccc4s3)c(N)nc12`, the growth is 94.8% (inactive).
As to `CC(O)CN(CCO)CCN(CCO)CC(C)O` (centres undefined), the growth was 114% (inactive).
Take `COC(=O)c1ccc2[nH]c(O)c(C(=Nc3ccc(N(C)C(=O)CN4CCN(C)CC4)cc3)c3ccc(OC)cc3)c2c1`: the growth is 2.38% (active).
As for `c1ccc(C(=NNc2nc3ccccc3o2)c2ccccn2)nc1`, the growth was 13.8% (inactive).
In the case of `COC(=O)C(Cc1cnc[nH]1)N1CC(=O)N2[C@@H](c3ccccc3)SC[C@H]2C1=O` (some centres undefined), the growth was 115% (inactive).
For `COC(=O)c1ccc2[nH]c(O)c(C(=Nc3ccc(N(C)C(=O)CN4CCN(C)CC4)cc3)c3ccc4c(c3)OCO4)c2c1`, the growth is -8.57% (active).
In the case of `Cc1ccc(NCc2cn(-c3ccc(C(=O)O)cc3)nc2-c2ccc(C(=O)O)cc2)cc1`, the growth is 102% (inactive).
Turning to `O=C(c1ccccc1)c1ccccc1-c1ccccc1`, the growth is 23.5% (inactive).
As for `CCCCCCC(C(=O)OCC)(C(=O)OCC)C1CCCCCC1`, the growth was 95.7% (inactive).
Consider `COC(=O)c1ccc2[nH]c(O)c(C(=Nc3ccc(N(C)C(=O)CN4CCN(C)CC4)cc3)c3ccc([N+](=O)[O-])cc3)c2c1`, for which the growth is 22.5% (inactive).
`O=C1OC(c2ccc(-c3ccccc3)cc2)=C/C1=C/c1c2ccccc2cc2ccccc12`: the growth is 96% (inactive).
As for `O=C(O)c1ccc(-c2nn(-c3ccc(C(=O)O)cc3)cc2CNc2ccc(Br)cc2)cc1`, the growth was 102% (inactive).
For the compound `O=C(N/N=C\c1ccc(-c2ccc(Br)cc2)o1)c1cc2oc(-c3cccc(C(F)(F)F)c3)cc2[nH]1`, the growth is 115% (inactive).
Consider `COC(=O)c1ccc2[nH]c(O)c(C(=Nc3ccc(N(C)C(=O)CN4CCN(C)CC4)cc3)c3ccc(N)cc3)c2c1`, for which the growth was 85.6% (inactive).
On the same count and under the same terms, the value for `COC(=O)c1ccc(C(=Nc2ccc(N(C)C(=O)CN3CCN(C)CC3)cc2)c2c(O)[nH]c3ccc(C(=O)OC)cc23)cc1` was 0.753% (active).
For the compound `Cc1ccc(C(C)C)c(OCc2ccc(C(=O)N/N=C/c3cccc(O)c3O)cc2)c1`, the growth is 66.1% (inactive).
Regarding `O=C1Nc2c(c(=O)n(-c3ccccc3)c3ccccc23)C(c2ccc(Cl)cc2)N1` (centres undefined), the growth is 89.8% (inactive).
On to `O=c1c2c(c3ccccc3n1-c1ccccc1)NC(=S)NC2c1ccccc1` (centres undefined), for which the growth is 95.1% (inactive).
For `COC(=O)c1ccc2[nH]c(O)c(C(=Nc3ccc(N(C)C(=O)CN4CCN(C)CC4)cc3)c3ccc(CCO)cc3)c2c1`, the growth is 39.7% (inactive).
Regarding `CCCCn1c(Cc2ccc(OC)cc2)nc2cc(OC)c(OC)cc2c1=O`, the growth is 99.4% (inactive).
Regarding `Cc1[nH]n(C(=S)Nc2nc3cc(Cl)c(F)cc3s2)c(=O)c1N=Nc1ccc(F)c(Cl)c1`, the growth is 97.8% (inactive).
Regarding `Clc1ccc(N/N=C(\c2ccccc2)c2ccccn2)nc1`, the growth was 12.5% (inactive).
Turning to `c1ccc(Nc2ncc3c(n2)-c2cccn2CC3)cc1`, the growth is 88.9% (inactive).
Turning to `C=CCC(CCC(CC=C)C(=O)OCC)C(=O)OCC` (centres undefined), the growth is 107% (inactive).
With `O=[N+]([O-])c1ccc(-c2ncc(-c3ccc(O)cc3O)[nH]2)cc1`, the growth is 116% (inactive).
On to `CC(=O)OC1/C=C\CC/C=C\C1` (centres undefined), for which the growth was 105% (inactive).
As for `CCN(CC)CCCNc1c2ccc(Cl)cc2nc2ccc(OC)cc12`, the growth was 3.94% (active).
Take `COc1cc(-c2nn(-c3ccc(NC(=O)Nc4cc(C(F)(F)F)cc(C(F)(F)F)c4)cc3)cc2-c2ccncc2)ccc1Cl`: the growth is -3.31% (active).
`CC(=O)Nc1nc(C)c(C(=O)NN)s1`: the growth is 102% (inactive).
On to `CC/C(=N\Nc1nc2ccccc2n1C)c1ccccn1`, for which the growth was 11.6% (inactive).
With `CC(=O)OCC1O[C@@H](OC(C)=O)[C@@H](NC(=O)NS(=O)(=O)c2ccccc2)C(OC(C)=O)[C@@H]1OC(C)=O` (some centres undefined), the growth is 113% (inactive).
The same measure, in the same setting: the figure for `Cc1nc2c(nnn2-c2ccccc2)c2nc(-c3ccccc3)oc(=O)c12` is 115% (inactive); for `CCc1ccc(C(=Nc2ccc(N(C)C(=O)CN3CCN(C)CC3)cc2)c2c(O)[nH]c3ccc(C(=O)OC)cc23)cc1` it is -61.5% (active); for `C=C[C@]1(C)C=C2C(=O)[C@@]3(O)OC[C@@]4(CCCC(C)(C)C43O)C2(O)C(O)C1` (some centres undefined) it is 104% (inactive).
For `CCOC(=O)c1c2c(cn1Cc1ccccc1)-c1oncc1CC2`, the growth is 109% (inactive).
